NALP1 inh = NALP1 inflammasome inhibitors in reconstituted yeast, colorimetric, S. cerevisiae, triplicate retest. inhibition, % at 10 µM. AID 2071, 2009. 280,000 compounds, 0.61% hits. S. cerevisiae NALP1/ASC/caspase-1 growth, X-gal OD620, 72 h; in the data active means inhibition mostly above about 24%, no sharp cut-off; inactive means mostly below about 32%
V-ATPase pH = regulators of yeast V-ATPase proton pumping, primary screen, pHLuorin cytosolic pH fluorescence; 350,000 compounds, 0.37% hits; AID 504577, 2011; S. cerevisiae; response, % at 10 µM; in the data active means response mostly above about 7.3%, no sharp cut-off; inactive means mostly below about 5.4%; further: actives read high
tim23-1 inh = growth inhibitors of tim23-1 mutant yeast, primary screen, luminescence, uHTS; S. cerevisiae tim23-1 growth, BacTiter-Glo luminescence, 24 h; inhibition, % at 20 µM; 330,000 compounds, 1.3% hits; AID 463212, 2010;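 active means growth inhibition of the mutant yeast at or above 50%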;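 further: temperature-sensitive mutant grown at 25 °C; plate controls were DMSO-treated mutant yeast for no effect and medium wells lacking yeast for full effect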
tim10-1 inh = growth inhibitors of tim10-1 mutant yeast, primary screen, luminescence, uHTS | S. cerevisiae tim10-1 ts strain growth, BacTiter-Glo, 24 h | inhibition, % at 20 µM | 330,000 compounds, 2.2% hits | AID 463190, 2010;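 active means inhibition of at least 40%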;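 further: mutant grown at 25 °C; 0% = DMSO wells with yeast and 100% = wells holding no yeast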
NLRP3 yeast inh = NALP3 inflammasome inhibitors in reconstituted yeast, primary screen, luminescence, uHTS. 330,000 compounds, 0.39% hits. inhibition, % at 10 µM. Yeast reconstituted NLRP3/ASC/caspase-1, beta-gal luminescence, 24 h. AID 2825, 2010;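 active means inhibition of 50% or more; inactive means inhibition below 50%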;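 further: plate controls were induced DMSO wells for no effect and uninduced yeast grown without galactose for full effect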
TIM10 inh = growth inhibitors of isogenic TIM10 control yeast, primary screen, counter-screen for tim10-1 yeast inhibitor project, luminescence, uHTS; AID 463195, 2010; 330,000 compounds, 1.4% hits; S. cerevisiae TIM10 strain growth, BacTiter-Glo luminescence, 24 h; inhibition, % at 10 µM;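 active means inhibition of 40% or more at the single tested concentration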;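 further: wild-type TIM10 isogenic control strain grown at permissive 25 °C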
tim10-1 conf = growth inhibitors of tim10-1 mutant yeast, confirmation, single concentration, luminescence, S. cerevisiae; inhibition, % at 20 µM; AID 463213, 2010; 7,400 compounds, 56% hits; shares compounds with tim10-1 inh; S. cerevisiae tim10-1 ts strain growth, BacTiter-Glo, 24 h;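 active means inhibition of yeast growth at or above a set limit in either of two repeat tests at 20 µM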;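 further: tim10-1 mutant grown at permissive 25 °C to find synthetic lethal compounds; 0% = DMSO yeast wells and 100% = medium wells without yeast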
TIM10 conf = growth inhibitors of wild-type TIM10 yeast, confirmation, counter-screen for tim10-1 synthetic lethality project, single concentration, luminescence, S. cerevisiae | AID 463215, 2010 | S. cerevisiae tim10 strain growth, BacTiter-Glo luminescence, 24 h | 4,600 compounds, 63% hits | inhibition, % at 10 µM | shares compounds with TIM10 inh;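 active means inhibition of yeast growth at or above a set limit in either of two replicates at 10 µM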;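 further: this counterscreen used the strain with wild-type TIM10; 0% = yeast with DMSO and 100% = medium wells lacking yeast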
An asterisk follows results filed as active; nt = not tested or not shown. Most compounds without a hit are left out; they make up all but 4.2% or so of the library.

SMILES | NALP1 inh | V-ATPase pH | tim23-1 inh | tim10-1 inh | NLRP3 yeast inh | TIM10 inh | tim10-1 conf | TIM10 conf
CCOc1ccc(N2C(=O)CC(Sc3n[nH]c(-c4ccccc4)n3)C2=O)cc1 (centres undefined) | 37* | 10 | 23 | 51* | 12 | 57* | 53* | 36*
CCOC(=O)N/N=C\c1ccc(-c2cc(Cl)ccc2Cl)o1 | 8 | 2 | 33 | 44* | 4 | 41* | 34* | 35*
COc1ccccc1/C=C/CN1CCCC(CCC(=O)NCc2ccccc2F)C1 (centres undefined) | -21 | -1 | 12 | 52* | -5 | 43* | 36* | 29
CC1CCN(c2nc(-c3cccnc3)nc3scc(-c4ccccc4)c23)CC1 | 38 | -1 | 20 | 27 | 4 | 8 | nt | nt
CCOc1ccc(C(=O)NC(=S)NCc2cccnc2)cc1[N+](=O)[O-] | 33 | 1 | 6 | 4 | 10 | 0 | nt | nt
O=C(/C=C/c1ccc(-c2ccccc2)o1)c1ccccc1 | nt | 5 | 38 | 40 | 15 | 54* | 59* | 48*
COc1ccc(-c2ccnc3nc(N4CCN(c5ccccc5)CC4)nn23)cc1 | 37 | -3 | 48 | 43* | 27 | 47* | 36* | 26
Cn1ccnc1C(=O)c1cc(SCC(=O)NC2CC2)nc2ccccc12 | 1 | -1 | 8 | 13 | 8 | -25 | nt | nt
Nc1nn(-c2ccccc2Cl)cc1-c1nn[nH]n1 | 21 | 1 | 12 | 9 | 25 | 1 | nt | nt
N#C/C(=C\c1ccccc1)C(=O)Nc1cc(S(=O)(=O)N2CCOCC2)ccc1N1CCCC1 | 35 | -1 | 49 | 52* | 17 | 49* | 33* | 24
COc1ccc2[nH]c3c(=O)n4c(nc3c2c1)SCC4 | 6 | 0 | 28 | 45* | 4 | 40* | 37* | 18
COc1ccc(-n2ncc3c2CC(C)(C)CC3NC(=O)c2ocnc2C)cc1 (centres undefined) | -4 | 0 | 5 | 11 | 8 | -5 | nt | nt
COc1ccc(OC)c(N(CC(=O)N2CCN(Cc3ccccc3)CC2)S(C)(=O)=O)c1 | 0 | 3 | -6 | 2 | 11 | 7 | nt | nt
O=C(CCNC(=O)c1ccccc1Cl)Nc1cccc(S(=O)(=O)N2CCCC2)c1 | nt | 3 | -7 | 0 | 4 | 4 | nt | nt
Cc1cc(Sc2nc(N)ncc2[N+](=O)[O-])ncn1 | 5 | 0 | 41 | 51* | 26 | 49* | 48* | 32*
C#CCOCCOCCOCCNc1nc(N2CCN(C(=O)CCCCCCCCCCNC(=O)[C@H](CCCCN)n3cc(C[C@@H](C)CC)nn3)CC2)nc(N2CCN(C(=O)CCCCCCCCCCNC(=O)[C@H](CCCCN)n3cc(C[C@@H](C)CC)nn3)CC2)n1 | nt | 8 | nt | nt | nt | nt | nt | nt
COc1ccccc1-c1cc(C(F)(F)F)nc(S(=O)(=O)CCCC(=O)N2CCCCC2C)n1 (centres undefined) | -4 | 0 | 39 | 42* | -4 | 41* | 14 | -1
Cc1ccc(S(=O)(=O)N(Cc2cccnc2)Cc2cc3ccccc3[nH]c2=O)cc1 | 17 | 0 | 21 | 28 | 5 | 3 | nt | nt
O=C(O)c1ccc(OCc2ccc(C(=O)O)o2)cc1 | -12 | 2 | -6 | -4 | 1 | 5 | nt | nt
CC(C)(C)c1ccc(-c2cc(-c3ccccc3O)[nH]n2)cc1 | 13 | 0 | 43 | 49* | 14 | 41* | 42* | 22
S=c1[nH]nc(-c2ccc(Br)cc2)n1Cc1ccccc1 | -3 | 1 | 19 | 42* | 8 | 46* | 25 | 45*
Cn1c(COc2ccccc2O)[n+](C)c2ccccc21 | -2 | -4 | 9 | 0 | 1 | 13 | nt | nt
O=C(Nc1ccc(S(=O)(=O)N2CCCCC2c2cccnc2)cc1)c1ccccc1F (centres undefined) | -8 | 0 | 12 | 52* | 27 | 59* | 47* | 43*
N#Cc1sc2nc(C3CC3)cc(-c3ccc(Cl)cc3)c2c1N | 28 | -3 | 40 | 43* | 17 | 44* | 36* | -6
O=Cc1cccc(OC(=O)c2ccc(Cl)cc2Cl)c1 | 5 | nt | 44 | 42* | 22 | 45* | 28 | 17
SMILES | NALP1 inh | V-ATPase pH | tim23-1 inh | tim10-1 inh | NLRP3 yeast inh | TIM10 inh | tim10-1 conf | TIM10 conf
Cc1cc(Cl)c2oc(C(=O)N3CCOCC3)c(C)c2c1 | nt | -2 | nt | nt | nt | nt | nt | nt
CCOc1ccc(-c2cccc(NC(=O)COc3ccc(Cl)cc3)c2)nn1 | 12 | 7 | 7 | 22 | 14 | 16 | nt | nt
FC(F)Sc1ccc(NC(=S)NC2CCCCC2)cc1 | -8 | 4 | 31 | 65* | 24 | 66* | 67* | 62*
S=C(NCc1ccco1)N1CCN(c2ccccn2)CC1 | -1 | -2 | -3 | -6 | 11 | -1 | nt | nt
CCOC(=O)c1sc(NC(=S)NC(=O)CC(C)C)cc1C | 6 | 0 | 7 | 53* | 12 | 58* | 42* | 51*
Cc1onc(-c2c(Cl)cccc2Cl)c1C(=O)Nc1ccc(N2CCOCC2)cc1 | 22 | 3 | 20 | 12 | 27 | -18 | nt | nt
CC1CCN(c2ccccc2NC(=O)c2ccc(F)cc2)CC1 | 5 | -1 | 25 | 26 | 5 | 19 | nt | nt
S=C(NCCSCc1ccc(Cl)cc1Cl)Nc1ccccc1 | 5 | 3 | 0 | 48* | 35 | 59* | 45* | 53*
O=C(/C=C/c1cccc(Cl)c1)Nn1c(-c2cccs2)nc2ccccc2c1=O | 13 | 3 | 36 | 45* | 5 | 43* | 36* | 25
Cc1nn(-c2ccccc2)c(NC(=O)c2cccs2)c(-c2ccccc2Cl)c1=O | 14 | 3 | 4 | -9 | 8 | -21 | nt | nt
Cc1ccc(C(=O)OCC(=O)N(Cc2ccccc2)C(C)C)cc1C | nt | -2 | 33 | 13 | 23 | 18 | nt | nt
O=C(NCc1ccco1)c1ccccc1Nc1ccc(F)cc1 | 6 | -5 | 47 | 52* | 17 | 44* | 47* | 36*
Cc1ccc(C(=O)Oc2cc(N)n(S(=O)(=O)c3ccc(C)cc3)n2)cc1 | -5 | 7 | 35 | 38 | 5 | 14 | nt | nt
COCCNC(=O)/C(C#N)=c1\s/c(=C\c2ccccc2OC(F)F)c(=O)n1Cc1ccccc1 | -2 | nt | 3 | 3 | -11 | 0 | nt | nt
Cc1ccc(CNC(=O)CSc2nc3ccsc3c(=O)n2NC(=O)c2ccccc2)cc1 | -4 | 0 | 6 | 5 | 4 | 3 | nt | nt
